Here are results for 46 compounds from publication PMC4336329 (PLoS ONE, 2015).

The campaign covered roughly 310,000 compounds. About 14,000 (4.5%) showed an effect of 50% or more. Effects have a minus sign here. This excerpt belongs to a sample that is enriched for strong results.
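Further: peak tail current of the secondary pulse compared with the same well before compound.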

The test deals with human ether-à-go-go-related gene (hERG) potassium channel (human, UniProt Q12809). Nature of the test: primary screen, population patch clamp on CHO cells stably expressing hERG; higher = less effect of the substance.
Chain of human ether-à-go-go-related gene (hERG) potassium channel (Q12809 whole entry, looked up): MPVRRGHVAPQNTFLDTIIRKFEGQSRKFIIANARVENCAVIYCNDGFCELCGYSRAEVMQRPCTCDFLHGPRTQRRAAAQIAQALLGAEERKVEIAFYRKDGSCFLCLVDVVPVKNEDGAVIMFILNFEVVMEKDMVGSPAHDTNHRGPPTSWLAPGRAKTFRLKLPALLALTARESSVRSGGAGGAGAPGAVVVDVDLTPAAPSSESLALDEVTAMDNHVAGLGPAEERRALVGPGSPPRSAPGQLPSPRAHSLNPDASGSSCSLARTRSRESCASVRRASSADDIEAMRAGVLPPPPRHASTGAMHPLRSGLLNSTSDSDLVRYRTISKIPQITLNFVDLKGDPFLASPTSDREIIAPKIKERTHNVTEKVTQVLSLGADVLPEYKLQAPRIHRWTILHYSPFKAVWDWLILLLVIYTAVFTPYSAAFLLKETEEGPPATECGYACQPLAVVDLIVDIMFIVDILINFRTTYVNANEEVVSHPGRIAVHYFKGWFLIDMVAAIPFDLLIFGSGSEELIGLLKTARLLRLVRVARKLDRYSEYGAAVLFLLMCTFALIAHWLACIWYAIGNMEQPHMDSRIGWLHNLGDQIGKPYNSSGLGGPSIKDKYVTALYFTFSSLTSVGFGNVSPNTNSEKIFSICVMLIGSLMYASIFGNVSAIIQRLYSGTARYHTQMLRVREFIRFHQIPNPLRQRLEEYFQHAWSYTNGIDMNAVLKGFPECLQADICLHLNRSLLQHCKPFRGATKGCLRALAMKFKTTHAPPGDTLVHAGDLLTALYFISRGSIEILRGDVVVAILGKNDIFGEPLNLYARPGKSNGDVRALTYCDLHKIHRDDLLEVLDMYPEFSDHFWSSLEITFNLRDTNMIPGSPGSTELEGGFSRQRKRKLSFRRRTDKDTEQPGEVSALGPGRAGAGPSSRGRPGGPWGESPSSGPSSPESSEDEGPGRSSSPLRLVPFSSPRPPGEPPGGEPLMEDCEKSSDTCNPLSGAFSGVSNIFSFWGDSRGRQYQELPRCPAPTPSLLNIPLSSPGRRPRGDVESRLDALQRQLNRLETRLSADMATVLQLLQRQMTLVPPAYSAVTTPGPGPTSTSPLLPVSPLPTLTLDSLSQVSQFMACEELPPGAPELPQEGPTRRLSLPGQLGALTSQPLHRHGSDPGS
Take `NC(=O)c1ccsc1NC(=O)CS(=O)(=O)c1ccc(Cl)cc1`: the “hERG current change (%, negative = inhibition) at 10uM” value is on record as -75.7%.

As for `O=C1CC(N2CCN(C/C=C/c3ccccc3)CC2)C(=O)N1Cc1ccc(N2CCCC2=O)cc1` (stereo not shown), the “hERG current change (%, negative = inhibition) at 10uM” value is given as -46.7%.

As for `C/C(=N\NC(=O)c1cc2ccccc2cc1O)c1ccccn1`, the “hERG current change (%, negative = inhibition) at 10uM” value is recorded as -3.94%.

As for `COc1cc(C)c(CN2CCC(n3nccc3NC(=O)C3CCOC3)CC2)cc1C` (stereo not shown), the “hERG current change (%, negative = inhibition) at 10uM” value was -18.2%.

On to `COc1ccc(/C=C/C(=O)N(Cc2cccs2)C2CCS(=O)(=O)C2)cc1` (stereo not shown), for which the “hERG current change (%, negative = inhibition) at 10uM” value stood at -48.6%.

For the compound `CCCC(C)C(=O)Nc1ccc(Cl)cn1` (stereo not shown), the “hERG current change (%, negative = inhibition) at 10uM” value is -7.45%.

For `CCCCCC(=O)Nc1c2c(nc3ccccc13)CCC2`, the “hERG current change (%, negative = inhibition) at 10uM” value is -45.7%.

`CC(=O)c1ccc(NC(=S)NNC(=O)c2ccccc2[N+](=O)[O-])cc1`: the “hERG current change (%, negative = inhibition) at 10uM” value was 20%.

With `Cc1cc(=O)oc2c(C)c(OCC(=O)N3CCN(c4ccccc4)CC3)ccc12`, the “hERG current change (%, negative = inhibition) at 10uM” value worked out at -24.8%.

Consider `Cc1nnc2ccc(-c3cccc(C(F)(F)F)c3)nn12`, for which the “hERG current change (%, negative = inhibition) at 10uM” value came out at -9.04%.

Take `Cc1sc2ncnc(N3CCOCC3)c2c1C`: the “hERG current change (%, negative = inhibition) at 10uM” value came out at -13.7%.

Regarding `CCc1nnc(NC(=O)CN2C(=O)NC3(CC(C)CC(C)(C)C3)C2=O)s1` (stereo not shown), the “hERG current change (%, negative = inhibition) at 10uM” value is 7.29%.

With `c1ccc2c(-c3nnc4n3CCCCC4)cc(-c3ccncc3)nc2c1`, the “hERG current change (%, negative = inhibition) at 10uM” value came to -48.7%.

For `CC(=O)c1cccc(NC(=O)c2ccc3c(=O)n4c(nc3c2)CCCCC4)c1`, the “hERG current change (%, negative = inhibition) at 10uM” value is given as -75.5%.

In the case of `Cc1ccnc(NC(=O)CC(c2ccccc2)c2ccccc2)n1`, the “hERG current change (%, negative = inhibition) at 10uM” value is 30.5%.

On to `S=C(NC1CCCCC1)N1CCn2cccc2C1c1cccnc1` (stereo not shown), for which the “hERG current change (%, negative = inhibition) at 10uM” value was -8.63%.

Consider `O=C(NNS(=O)(=O)c1ccccc1)C(O)(c1ccccc1)c1ccccc1`, for which the “hERG current change (%, negative = inhibition) at 10uM” value is 7.23%.

Regarding `CCN(CC)c1cc(NCCO)c([N+](=O)[O-])c2nonc12`, the “hERG current change (%, negative = inhibition) at 10uM” value was -25.1%.

With `CCOc1cc(C(=O)N2CCC(CC3CC(c4cccc(Br)c4)=NO3)(C(=O)NCC3CCCCC3)CC2)cc(OCC)c1OCC` (stereo not shown), the “hERG current change (%, negative = inhibition) at 10uM” value was 4.14%.

For `Cc1ccc(CSCc2ccc(C(=O)NC3CC3)o2)cc1`, the “hERG current change (%, negative = inhibition) at 10uM” value is listed as -5.31%.

Take `COc1ccc(C)cc1NC(=O)CSCc1ccccc1C`: the “hERG current change (%, negative = inhibition) at 10uM” value is -4%.

With `COc1ccc(N(C(=O)/C=C/c2ccc(OC)c(OC)c2)C2=CC3CCC(C2)N3C)cc1.Cl` (stereo not shown), the “hERG current change (%, negative = inhibition) at 10uM” value is on record as -69.6%.

For `Cc1ccc(C(=O)N2CCN(c3ccc(C(F)(F)F)cn3)CC2)cc1`, the “hERG current change (%, negative = inhibition) at 10uM” value came out at -0.62%.

Consider `CCc1ccc(N(C(=O)c2csnn2)C(C(=O)NC(C)(C)CC)c2ccccn2)cc1` (stereo not shown), for which the “hERG current change (%, negative = inhibition) at 10uM” value was -54.3%.

Consider `O=C(NCC1CCCO1)c1ccc[nH]1` (stereo not shown), for which the “hERG current change (%, negative = inhibition) at 10uM” value is on record as 12.3%.

`CCn1c(SCC(=O)N/N=C/C(C)=C\c2ccco2)nnc1-c1ccccc1`: the “hERG current change (%, negative = inhibition) at 10uM” value amounted to -39%.

On to `O=C(O)c1cc2c(ccc3ccccc32)o1`, for which the “hERG current change (%, negative = inhibition) at 10uM” value was 4.33%.

For `COc1cccc(C(C2C(=O)CC(C)(C)CC2=O)C2C(=O)CC(C)(C)CC2=O)c1`, the “hERG current change (%, negative = inhibition) at 10uM” value was found to be 21.2%.

As to `COC(=O)c1ccccc1NC(=O)CN1CCN(C23CC4CC(CC(C4)C2)C3)CC1`, the “hERG current change (%, negative = inhibition) at 10uM” value was -77.5%.

Take `COc1ccc(C)cc1Nc1n[n+](-c2ccccc2)c(-c2c(Cl)cccc2Cl)s1.[Cl-]`: the “hERG current change (%, negative = inhibition) at 10uM” value is reported as -55.9%.

Turning to `COc1cccc(C2c3c(oc4ccc(F)cc4c3=O)C(=O)N2CCN2CCOCC2)c1OC` (stereo not shown), the “hERG current change (%, negative = inhibition) at 10uM” value was 4.45%.

As to `O=C(O)C1(P(=O)(c2ccccc2)c2ccccc2)CCC1`, the “hERG current change (%, negative = inhibition) at 10uM” value is -3.46%.

On to `Cc1ccccc1CSCc1ccc(C(=O)NCCCN2CCOCC2)o1`, for which the “hERG current change (%, negative = inhibition) at 10uM” value is -47.6%.

On to `O=C(NCc1ccccc1)/C(=C\c1ccc([N+](=O)[O-])cc1)NC(=O)c1ccco1`, for which the “hERG current change (%, negative = inhibition) at 10uM” value is on record as -60.9%.

With `CN(C)S(=O)(=O)c1cc(NC(=O)CN2CCN(c3ccccc3F)CC2)ccc1Cl`, the “hERG current change (%, negative = inhibition) at 10uM” value is listed as 5.43%.

In the case of `O=C(CC12CC3CC(CC(C3)C1)C2)N1CCOCC1`, the “hERG current change (%, negative = inhibition) at 10uM” value was determined as -1.47%.

For `CCC(C)(C)n1nnnc1C(c1cccnc1)N1CCN(c2cccc(C(F)(F)F)c2)CC1` (stereo not shown), the “hERG current change (%, negative = inhibition) at 10uM” value is reported as -41%.

`Cc1cc(C)c(NC(=O)COC(=O)c2c(C)noc2C)c(Cl)c1`: the “hERG current change (%, negative = inhibition) at 10uM” value is recorded as 13.8%.

For `OCc1ccccc1CN1CCCCCC1`, the “hERG current change (%, negative = inhibition) at 10uM” value is -9.62%.

For the compound `COc1ccc(Nc2nc(N)c(C(=O)c3ccc(OC)cc3)s2)cc1`, the “hERG current change (%, negative = inhibition) at 10uM” value is -52.7%.

As to `COc1ccc(-c2noc(CN3CCCCC3c3nccn3C)n2)cc1` (stereo not shown), the “hERG current change (%, negative = inhibition) at 10uM” value was -6.83%.

On to `COC(=O)C1=C(C(=O)OC)[C@@H]2N(C)c3ccc(OC)cc3[C@@]23C[C@@H](C(=O)OC)N(C(=O)c2ccc(Br)cc2)C3=N1`, for which the “hERG current change (%, negative = inhibition) at 10uM” value is reported as -17.7%.

Consider `Cc1ccc(C(=O)N(C)Cc2ccc(N3CCOCC3)cc2)cc1S(=O)(=O)NCc1ccccc1`, for which the “hERG current change (%, negative = inhibition) at 10uM” value is reported as -55.6%.

Turning to `O=C(N/N=C/C=C/c1ccccc1)C1CC1(c1ccccc1)c1ccccc1` (stereo not shown), the “hERG current change (%, negative = inhibition) at 10uM” value is given as -1.54%.

For `CCCNC(=O)C1(CC2CC(c3ccccc3)=NO2)CCN(C(=O)OC(C)(C)C)CC1` (stereo not shown), the “hERG current change (%, negative = inhibition) at 10uM” value is recorded as -48.6%.

For `O=C(NC1CCCCCCC1)c1ccccc1O`, the “hERG current change (%, negative = inhibition) at 10uM” value turned out to be -6.11%.
